Records with an inconclusive call do not appear. Activity calls are given as the source filed them. Calls follow the shape of the dose curve; as a rule, active = well fitted inhibition curve with a large enough effect; inconclusive = small, poorly fitted or top-dose-only effect; inactive = flat fitted curve, though single readings scatter. *1 amine or outer side, *2 acyl side, *3 side chain or, on linkers, in order; H or OH if unused. Where a SMILES comes first, the peptide text is derived from it. [ ]: non-standard residue; d: D form. The star is where a group is joined. ξ: configuration not given here. X9 = CCC(C)(N*)C(=O)C1CC[C@@H](C(=O)N[C@@H](Cc2ccccc2)C(=O)NCC(=O)O)N1; X8 = O=C([C@@H]1CC(O)CN1[*:1])[*:2]; aIle = CC[C@@H](C)[C@H](N)C(=O)O; Thr(3ξ) = CC(O)[C@H](N)C(=O)O; ξIva = CCC(C)(N)C(=O)O; Aib = CC(C)(N)C(=O)O
Legend:
Assay in all cases: Cytotoxic Profiling of Annotated Libraries Using Quantitative High-Throughput Screening (AID 1296008); also: nearly all actives have a fitted effect of over 60% in size
Settings in all cases: Five cell lines viability, CellTiter-Glo ATP luminescence, 48-72 h; max response: stronger effect = lower value
[1] = test system: CRL-7250
Summary of the method: (§1)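 Cytotoxicity was measured as CellTiter-Glo ATP luminescence, read after 10 min at room temperature. Compound treatment of the cells lasted 48 or 72 hr at 37 degrees Celsius in a qHTS format.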

[2] = test system: HEK293
Summary of the method: as §1

[3] = test system: HaCat
Summary of the method: as §1

[4] = test system: KB-3-1
Summary of the method: as §1

[5] = test system: NIH3T3
Summary of the method: as §1

Measured: max response
% is scaled to controls: 0 for no effect and ±100 for the full control effect.

C=C1CCC2C(C)(C)CCC[C@]2(C)[C@H]1CC/C(C)=C/C(=O)O (stereo not given in full)
inactive: [1] | [2] -1.43% | [3] | [4] -7.37% | [5] 2.18%

CC1(C)CC[C@]2(C(=O)O[C@@H]3O[C@H](CO)[C@@H](O)[C@H](O)[C@H]3O)CC[C@]3(C)C(=CCC4[C@@]5(C)C[C@@H](O)[C@H](O)[C@@](C)(CO)C5[C@H](O)C[C@]43C)C2C1 (stereo not given in full)
inactive: [1] -10.1% | [2] -14.5% | [3] | [4] -2.95% | [5]

CC/C=C/C(O)C(O)C1=C(C)C(=O)C2(O1)C(=O)NC(OC)(C(=O)c1ccccc1)C2O (stereo not given)
inactive: [1] 0.865% | [2] 2.1% | [3] -3.32% | [4] | [5]

C=C1CC[C@]2(C(=O)O[C@@H]3O[C@H](CO)[C@@H](O)[C@H](O)[C@H]3O)CC[C@]3(C)C(=CCC4[C@@]5(C)C[C@H](O)[C@@H](O[C@@H]6O[C@H](C(=O)O)[C@@H](O)[C@H](O)[C@H]6O)[C@](C)(C=O)C5CC[C@]43C)C2C1 (stereo not given in full)
inactive: [1] 4.09% | [2] -16.5% | [3] -21.8% | [4] 9.97% | [5]

COC(=O)C(Cc1ccccc1)NC(=O)c1ccccc1 (stereo not given)
inactive: [1] -7.59% | [2] -8.19% | [3] | [4] 6.61% | [5] -1.1%

COc1cc(O)cc(C)c1C(=O)OC1C(CO)OC(n2ccc(=O)[nH]c2=O)C1OC(C)=O (stereo not given)
inactive: [1] | [2] 2.97% | [3] | [4] 8.59% | [5] -1.67%

C=C1Cc2c(Cl)cc3[nH]c4c5c3c2[C@@]2(O)[C@@H]1C[C@@H]2C(C)(C)O[C@H]5C1CC[C@@]2(O)[C@@]35O[C@@H]3[C@H]3OC(C)(C)[C@H]3O[C@H]5CC[C@]2(C)[C@@]41C (stereo not given in full)
inactive: [1] -4.78% | [2] 0.456% | [3] | [4] 6.12% | [5]

O=C(O)CC(CCc1ccccc1)OC1OC(CO)C(O)C(O)C1O (stereo not given)
inactive: [1] -6.12% | [2] -5.21% | [3] | [4] | [5]

CC[C@@H](C)[C@H](NC(=O)C(C)(C)NC(=O)[C@H](CCC(N)=O)NC(=O)C(C)(CC)NC(=O)[C@H](Cc1c[nH]c2ccccc12)NC(C)=O)C(=O)N[C@H](C(=O)NC(C)(C)C(=O)N[C@@H](CC(C)C)C(=O)NC(C)(C)C(=O)N1CCC[C@H]1C(=O)N[C@@H](CCC(N)=O)C(=O)NC(C)(C)C(=O)N1CC(O)C[C@H]1C(=O)NC(C)(CC)C(=O)C1CC[C@@H](C(=O)N[C@@H](Cc2ccccc2)C(=O)NCC(=O)O)N1)C(C)O (stereo not given in full) (Ac-W[ξIva]Q[Aib][aIle][Thr(3ξ)][Aib]L[Aib]PQ[Aib][X8]-X9)
inactive: [1] -9.43% | [2] -13.1% | [3] inactive; activator | [4] -1.3% | [5] -1.9%

CC1(C)CC[C@]2(C(=O)O[C@@H]3O[C@H](CO)[C@@H](O)[C@H](O)[C@H]3O)CC[C@]3(C)C(=CCC4[C@@]5(C)CC[C@H](O[C@H]6O[C@H](CO)[C@@H](O)[C@H](O[C@@H]7O[C@H](CO)[C@@H](O)[C@H](O)[C@H]7O)[C@H]6O)C(C)(C)C5CC[C@]43C)[C@@H]2C1 (stereo not given in full)
inactive: [1] -1.95% | [2] -4.45% | [3] | [4] 4.79% | [5]

CC(C)C1NC(=O)C2CCCN2C1=O (stereo not given)
inactive: [1] | [2] 0.78% | [3] | [4] | [5]

CC(=O)OC[C@@]12C(=O)C[C@@H](C)[C@]3(C[C@@H](c4ccoc4)OC3=O)[C@H]1CC[C@H](OC(C)=O)[C@]21CO1
inactive: [1] -3.74% | [2] -0.582% | [3] | [4] | [5] -0.126%

Cc1c(F)cc(C(=O)NC2CC2)cc1-c1ccc(C(=O)NCC(C)(C)C)cn1
inactive: [1] | [2] -4.94% | [3] | [4] 4.19% | [5] -1.86%

CC1CCCCCCCc2cc(O)cc(O)c2C(=O)O1 (stereo not given)
inactive: [1] | [2] 0.839% | [3] | [4] | [5] 0.752%

CC1=CC[C@@]2(C)CC[C@@](O)(C(C)C)[C@@H]2[C@@H](O)C1
inactive: [1] 2.53% | [2] 0.0265% | [3] 1.77% | [4] | [5]

C=C[C@H]1[C@H](O[C@@H]2O[C@H](CO)[C@@H](O)[C@H](OC(=O)/C=C/c3ccc(O)c(OC)c3)[C@H]2O)OC=C2C(=O)OCC[C@]21O
inactive: [1] -3.95% | [2] -3.81% | [3] | [4] 6.87% | [5]

CC1(C)CC[C@]2(C(=O)O[C@@H]3O[C@H](CO)[C@@H](O)[C@H](O)[C@H]3O)CC[C@]3(C)C(=CCC4[C@@]5(C)C[C@H](O)[C@H](O[C@@H]6O[C@H](C(=O)O)[C@@H](O)[C@H](O)[C@H]6O)[C@@](C)(CO)C5CC[C@]43C)C2C1 (stereo not given in full)
inactive: [1] -4.26% | [2] 1.87% | [3] | [4] -16.3% | [5]

CO[C@H]1c2cc(C(C)C)c(O)c(O)c2[C@@]23CCCC(C)(C)C2[C@@H]1OC3=O (stereo not given in full)
inactive: [1] | [2] -7.48% | [3] | [4] | [5]

CC(C)=CCC[C@](C)(O[C@@H]1O[C@H](CO[C@@H]2O[C@@H](CO)[C@H](O)[C@H]2O[C@@H]2OC[C@@H](O)[C@H](O)[C@H]2O)[C@@H](O)[C@H](O)[C@H]1O)[C@H]1CC[C@]2(C)[C@@H]1[C@H](O)CC1[C@@]3(C)CC[C@H](O[C@@H]4O[C@H](CO)[C@@H](O)[C@H](O)[C@H]4O[C@@H]4O[C@H](CO)[C@@H](O)[C@H](O)[C@H]4O)C(C)(C)C3CC[C@]12C (stereo not given in full)
inactive: [1] 4.19% | [2] -1.64% | [3] | [4] 8.39% | [5] 4.58%

C=C1CC[C@@]2(OC1)O[C@H]1CC3[C@@H]4CC=C5C[C@H](O[C@H]6OC[C@@H](O)C(O)[C@@H]6O[C@@H]6O[C@@H](C)[C@H](O)[C@@H](O[C@@H]7O[C@H](CO)[C@@H](O)[C@H](O)[C@H]7O)[C@H]6O)C[C@@H](O)[C@]5(C)C4CC[C@]3(C)[C@H]1[C@@H]2C (stereo not given in full)
inactive: [1] 3.7% | [2] -14.3% | [3] | [4] -1.49% | [5]

CC/C=C\C(O)C(O)C1=C(C)C(=O)C2(O1)C(=O)NC(OC)(C(=O)c1ccccc1)C2O (stereo not given)
inactive: [1] | [2] -0.178% | [3] | [4] 7.12% | [5] -1.62%

C=CCc1ccc(O[C@@H]2O[C@H](CO)[C@@H](O)[C@H](O)[C@H]2O)c(O[C@@H]2O[C@H](CO)[C@@H](O)[C@H](O)[C@H]2O)c1
inactive: [1] -3.11% | [2] -0.299% | [3] | [4] | [5]

CCC/C=C/C=C/C1CC(O)C(O)C(=O)C1CO (stereo not given)
inactive: [1] | [2] -5.36% | [3] | [4] | [5]

C=C1CC[C@@]2(OC1)O[C@H]1CC3C4CC=C5C[C@@H](O[C@@H]6O[C@@H](C)[C@H](O)[C@@H](O)[C@H]6O)C[C@@H](O[C@@H]6O[C@H](C)[C@H](O)[C@H](O)[C@H]6O[C@@H]6O[C@@H](C)[C@H](O)[C@@H](O)[C@H]6O)[C@]5(C)C4CC[C@]3(C)[C@H]1[C@@H]2C (stereo not given in full)
inactive: [1] | [2] 1.18% | [3] -14.8% | [4] 5.01% | [5]

CC(C)C1CCC(C(=O)N[C@@H](Cc2ccccc2)C(=O)O)CC1 (stereo not given in full)
inactive: [1] | [2] 3.42% | [3] | [4] | [5]

O=S(=O)(O)c1ccc(Nc2ncnc3c2ncn3[C@@H]2O[C@H](CO)[C@@H](O)[C@H]2O)cc1
inactive: [1] | [2] -6.97% | [3] -25.7% | [4] | [5]

COc1ccc(C2(O)c3ccccc3NC(=O)C2OC)cc1 (stereo not given)
inactive: [1] -6.47% | [2] 1.57% | [3] | [4] 5.23% | [5]

C=C1CCC2[C@](C)(CO)CCC[C@@]2(C)[C@@H]1CCC1=CCOC1=O (stereo not given in full)
inactive: [1] -10.5% | [2] -0.138% | [3] | [4] 5.6% | [5] -5.66%

COc1cc(/C=C/C(=O)O[C@H]2[C@@H]3C=CO[C@@H](O[C@@H]4O[C@H](CO)[C@@H](O)[C@H](O)[C@H]4O)[C@@H]3[C@@]3(CO)O[C@@H]23)ccc1O
inactive: [1] | [2] 1.49% | [3] | [4] | [5]

OC[C@H]1O[C@@H](OCc2ccccc2)[C@H](O[C@@H]2OC[C@@H](O)[C@H](O)[C@H]2O)[C@@H](O)[C@@H]1O
inactive: [1] | [2] 0.407% | [3] | [4] | [5]

CC(NC(=O)CC(=O)O)C(=O)Nc1ccccc1C(N)=O (stereo not given)
inactive: [1] -2.72% | [2] 2.48% | [3] -2.92% | [4] 3.19% | [5]

Cc1ccc([C@@H]2CC=C(C(=O)O)[C@H](c3ccc(C(C)(C)C)cc3)N2S(=O)(=O)c2ccc(C)cc2)cc1
inactive: [1] | [2] -30.1% | [3] | [4] 3.45% | [5]

N[C@@H](CCNCc1ccc(Cl)cc1)C(=O)N1CCCCC1
inactive: [1] | [2] 2.57% | [3] | [4] 7.85% | [5] -2.5%

CCC/C=C1\OC(=O)C2=C1CCC(O)C2O (stereo not given)
inactive: [1] | [2] 1.42% | [3] 3.9% | [4] 0.969% | [5]

CC(=O)OC1CC(C(C)(C)O)OC2CCC3(C)OC4=C(C(=O)C=C5C(C)C(OC(C)=O)C6(C)C(C)OC546)C(O)C3C12C (stereo not given)
inactive: [1] | [2] -23.5% | [3] | [4] 5.34% | [5] 1.94%

From PubChem BioAssay (NCATS)
